Experimental data from PMC5540273 (PLoS ONE, 2017).

tested on: CDK3; conditions: concentration: 1 μM, replicates: in singlicate; n = 1
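Further: KINOMEscan kinase panel screen.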

| Structure (SMILES) | %Inh [%] |
| --- | --- |
| CN(C)c1ncnc2nc[nH]c12 [SKF-31736] | 17 |
| O=C(O)C(F)(F)F.O=c1[nH]ccc2nc(N[C@@H]3CCNC3)nc(Nc3ccc4c(c3)S(=O)(=O)CC4)c12 [GSK2181306] | 53 |
| Cn1cc(-c2cnc(N)c3c(-c4ccc5c(c4)CCN5C(=O)Cc4ccccc4)csc23)cn1 [GSK2593074] | 1 |
| Cc1ccc(NC(=O)c2ccc(Cl)c(Cl)c2)cc1-c1ccc(C(=O)Nc2ccncc2)cc1 [GSK1398460] | 5 |

tested on: CDK4-cyclinD1; conditions: concentration: 1 μM, replicates: in singlicate; n = 1

| Structure (SMILES) | %Inh [%] |
| --- | --- |
| N#CC1(c2cccc(C(=O)Nc3cccc(Oc4ccc5nc(NC(=O)C6CC6)sc5n4)c3)c2)CC1 | 15 |
| Cc1ccc(C)c(NC(=O)Nc2ccc(C)c(-c3ccc(C(=O)Nc4ccncc4)cc3)c2)c1 [GSK1398473] | 0 |
| O=C(Nc1n[nH]c2nc(-c3ccccc3O)ccc12)C1CC1 [SB-711880] | 25 |
| CCn1c(-c2nonc2N)nc2c(-c3ccccc3)ncc(OCCCN)c21.O=C(O)C(F)(F)F.O=C(O)C(F)(F)F [GSK260205] | 0 |
| Cl.Cl.NC(CNC(=O)c1cc(Br)c(-c2ccnc3[nH]ccc23)s1)c1ccccc1 (stereo not drawn) [GSK1322949] | 17 |
| CCOc1nccc(-c2c(-c3ccc(F)cc3)ncn2C2CCNCC2)n1 [SB-249175] | 33 |
| COc1cccc2c(-c3ccncc3)c(-c3ccc(F)cc3)nn12 [GW468513] | 27 |
| CC(C)c1nc(-c2cccc(NS(=O)(=O)c3c(F)cccc3F)c2)c(-c2ccnc(Nc3ccc(N4CCOCC4)nc3)n2)s1.Cl [GSK1723980] | 96.2 |
| O=C(Nc1n[nH]c2cc(-c3cccs3)ccc12)C1CC1 [SB-731284] | 0 |
| Cc1ccc(NC(=O)c2cccc(N3CCCCC3)c2)cc1-c1ccc(C(=O)NCC2CC2)cc1 [GSK1917008] | 0 |
| Cl.O=C(Nc1ccc(Oc2ccc3[nH]c(NC(=O)c4ccco4)nc3c2)cc1)Nc1cc(C(F)(F)F)ccc1F [GW683134] | 0 |
| Cn1cc(-c2ccc3c(c2)CCN3C(=O)Cc2cc(F)cc(C(F)(F)F)c2)c2c(N)ncnc21 [GSK2635225] | 0 |
| COc1cc(Nc2nccc(N3CCC(NS(=O)(=O)c4ccc(NC(C)=O)cc4)CC3)n2)cc(OC)c1OC [GSK1379825] | 16 |
| O=C1NC(=O)C(c2ccccc2Cl)=C1Nc1cccc(Cl)c1 [SB-342409] | 7 |
| Cc1cc(-c2ccnc(Nc3cccc(C#N)c3)n2)cc(C)c1O [GSK1440913] | 42 |
| CC(C)NCC(Cc1ccccc1)NC(=O)c1cc(Br)c(-c2ccnc3[nH]ccc23)s1.Cl.Cl (stereo not drawn) [GSK1383281] | 0 |
| Nc1ncc(-c2ccc3nccc(-c4ccncc4)c3c2)cc1S(=O)(=O)N1CCCCC1 [GSK1693850] | 9 |
| COc1cc(Nc2ccnc3cc(-c4ccncc4)ccc23)cc(OC)c1OC.Cl [GW494610] | 39 |
| COC(=O)Nc1nc2ccc(Oc3ccc(NC(=O)Nc4cc(C(F)(F)F)ccc4F)cc3)cc2[nH]1.Cl [GW654607] | 0 |
| c1ccc(Oc2ccc(Nc3ccnc4cc(-c5ccc(CN6CCCCC6)o5)ccc34)cc2)nc1 [GW567143] | 0 |
| COc1cccc(CC(=O)N2CCc3cc(-c4cn(C)c5ncnc(N)c45)ccc32)c1 [GSK2608899] | 0 |
| COc1ccc(C)c(Nc2ccnc(Nc3ccc(-c4cnc[nH]4)cc3)n2)c1.Cl [GW784041] | 0 |
| CCNC(=O)/C=C/c1n[nH]c2cc(Sc3ccccc3C(=O)NC)ccc12 | 0 |
| Cl.N#CCc1ccc(Nc2nccc(Nc3ccc(Oc4ccccc4)cc3)n2)cc1 [GW639905] | 0 |
| CC(=O)Nc1cn2nc(Oc3cccc(NC(=O)c4cccc(C(F)(F)F)c4)c3)ccc2n1 | 0 |
| CCNc1nccc(-c2c(-c3ccc(F)cc3)ncn2C2CCN(C)CC2)n1 | 0 |
| COC(=O)Nc1nc2cc(Oc3ccc(NC(=O)Nc4cccc(SC)c4)cc3)ccc2[nH]1.Cl [GW697999] | 34 |
| Fc1cc(Cl)ccc1Nc1ccnc2cc(-c3ccc(CN4CCOCC4)o3)ccc12 [GW560109] | 0 |
| NCCC(NC(=O)c1cc(Br)c(-c2ccnc3[nH]ccc23)s1)c1ccccc1.O=C(O)C(F)(F)F.O=C(O)C(F)(F)F (stereo not drawn) [GSK1307810] | 38 |
